# Experimental data: PubChem BioAssay (Tox21)
# Inconclusive results are not listed. A call without a number means that no potency is given here. A structure can be active in one record and inactive in another. Activity calls are given as the source filed them. Unless noted, calls follow the shape of the dose curve; as a rule, active = well fitted curve in the direction sought with a large enough effect in the repeat runs; inconclusive = weak or mixed curves; inactive = no such curve, though single readings can be large; an effect the other way counts as inactive or inconclusive.
# What was measured:
# [1] = qHTS assay to identify small molecule agonists of the sonic hedgehog signaling (Shh) pathway (AID 1259368; calls by dose curve;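 also: NIH/3T3-derived 3T3Gli1-Luc cells carrying a stable Gli1-driven firefly luciferase reporter; series mostly up to about 92 µM; nearly all actives have a fitted effect of over 15% in size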)
# Method in brief: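 Cells of a mouse NIH/3T3 clone stably expressing luciferase under the Gli1 transcriptional response element are exposed to test chemicals for 24 hr at 37 C. Pathway activation is detected as a rise in luminescence.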
# [2] = qHTS assay to identify small molecule antagonists of the sonic hedgehog signaling (Shh) pathway (AID 1259369; calls by dose curve; also: nearly all actives have a fitted effect of over 45% in size; also: potency is read from the fitted curve at half-maximal effect)
# Method in brief: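 Cells are plated and held 4hr at 37 C, compounds (DMSO) are pinned in, conditioned medium is added to stimulate the pathway, and after 24hr luciferase reagent is added for 30min before luminescence is read.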
# [3] = biological target: Estrogen receptor beta (Homo sapiens) (UniProt Q92731); test: qHTS assay to identify small molecule agonists of the estrogen receptor beta (ER-beta) signaling pathway (AID 1259377; active = well fitted activation curve with a large enough effect in the signal ratio in the repeat runs, not every such curve was filed as active; the % refers to the signal ratio)
# Method in brief: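 Beta-lactamase reporter readout: fluorescence of LiveBLAzer B/G FRET substrate after 2 h at room temperature, following 16 h compound treatment of ER-beta-UAS-bla HEK293T cells at 37C in 2% charcoal-stripped FBS medium.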
# [4] = biological target: Estrogen receptor beta (Homo sapiens) (UniProt Q92731); test: qHTS assay to identify small molecule antagonists of the estrogen receptor beta (ER-beta) signaling pathway (AID 1259378; active = well fitted inhibition curve with a large enough effect in the signal ratio in the repeat runs, not every such curve was filed as active; the % refers to the signal ratio)
# Method in brief: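 ER-beta-UAS-bla HEK293T cells in 2% charcoal-stripped FBS medium treated with compound plus 1nM final 17-beta-estradiol for 16 hr at 37C. Beta-lactamase reporter read by FRET substrate fluorescence after 2 hours at room temperature.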
# [5] = qHTS assay to identify small molecule agonists of the estrogen receptor beta (ER-beta) signaling pathway - cell viability counter screen (AID 1259380); also: nearly all actives have a fitted effect of over 30% in size
# Method in brief: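 Cytotoxicity is measured in parallel with the reporter screen: after 16 hr compound exposure at 37C and a 2 hr LiveBLAzer step, CellTiter-Glo is added to the same ER-beta-UAS-bla HEK293T wells and luminescence read after 30 min.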
# [6] = qHTS assay to identify small molecule antagonists of the estrogen receptor beta (ER-beta) signaling pathway - cell viability counter screen (AID 1259382); also: series mostly up to about 92 µM; nearly all actives have a fitted effect of over 55% in size
# Method in brief: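 Cytotoxicity counter screen multiplexed with the beta-lactamase antagonist assay: GripTite HEK293T ER-beta-bla cells were treated 16 hr with test chemicals in the presence of 1nM 17-beta-estradiol, and viability was measured by CellTiter-Glo.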
# [7] = qHTS assay to identify small molecule agonists or antagonists of the thyroid stimulating hormone receptor (TSHR) signaling pathway - wild type cell line counter screen (AID 1259384; calls by dose curve)
# Method in brief: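 Wild-type Hek293 cells, 800/well, 18 h at 37C, then compound with Ro20-1724 for 30 min RT. cAMP by HTRF (cAMP-d2/anti-cAMP cryptate), 1 h RT, fluorescence read. 15 concentrations, triplicates.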
# [8] = biological target: Thyrotropin receptor (Homo sapiens) (UniProt P16473); test: qHTS assay to identify small molecule antagonists of the thyroid stimulating hormone receptor (TSHR) signaling pathway (AID 1259385; calls by dose curve; also: nearly all actives have a fitted effect of over 20% in size)
# Method in brief: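 TSHR-HEK293 cells (800/well) plated 18 h, then compounds with Ro20-1724 and TSH at 1.5 ng/mL final, 30 min at room temperature. cAMP quantified by HTRF (cAMP-d2/anti-cAMP-cryptate, 1 h); 15 concentrations in triplicate.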
# [9] = qHTS assay to identify small molecule agonists of the estrogen receptor alpha (ER-alpha) signaling pathway in the presence of an antagonist - cell viability counter screen (AID 1259386);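 also: series mostly up to about 92 µM; cells exposed to compounds for 22 h at 37 °C before the viability read; nearly all actives have a fitted effect of over 30% in size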
# Method in brief: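 Cytotoxicity was measured in parallel with the ERE-luciferase agonist screen, in the same wells. The cells were VM7Luc4E2, which endogenously express ER-alpha, and treatment was with compounds plus 10.0nM ICI-182,780 for 22hr.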
# [10] = biological target: Progesterone receptor (Homo sapiens) (UniProt P06401); test: qHTS assay to identify small molecule agonists of the progesterone receptor (PR) signaling pathway (AID 1346784; calls by dose curve; also: nearly all actives have a fitted effect of over 30% in size)
# Method in brief: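 HEK 293T PR-UAS-bla reporter cells, 2% charcoal-stripped FBS; 6 hr settle at 37C/5% CO2, compound (DMSO) 16 hr, LiveBLAzer B/G FRET substrate 2 hr RT, fluorescence intensity read.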
# [11] = biological target: Progesterone receptor (Homo sapiens) (UniProt P06401); test: qHTS assay to identify small molecule antagonists of the progesterone receptor (PR) signaling pathway (AID 1346795; active = well fitted inhibition curve with a large enough effect in the signal ratio in the repeat runs, not every such curve was filed as active; the % refers to the signal ratio)
# Method in brief: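 Beta-lactamase reporter, HEK293T PR-UAS-bla line; 2% charcoal-stripped FBS; 6 hr pre-incubation, 37C/5% CO2. Compound + R5020 1 nM final, 16 hr. LiveBLAzer B/G FRET substrate, 2 hr RT; fluorescence intensity read.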
# [12] = qHTS assay to identify small molecule agonists of the progesterone receptor (PR) signaling pathway - cell viability counter screen (AID 1346799; calls by dose curve; also: nearly all actives have a fitted effect of over 45% in size)
# Method in brief: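 HEK293T PR-UAS-bla, 3,000 cells/well, 2% charcoal-stripped FBS; 6 h settle, compound 16 h at 37C/5% CO2; LiveBLAzer 2 h RT, then CellTiter-Glo 30 min RT, luminescence read.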
# [13] = qHTS assay to identify small molecule antagonists of the TGF-beta/Smad signaling pathway - cell viability counter screen (AID 1346824); also: nearly all actives have a fitted effect of over 50% in size
# Method in brief: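 SBE-bla HEK 293T cells, incubated overnight, then compound plus 0.25 ng/mL TGF-beta1 (stock added) for 5 hr at 37 C. Viability was read in the same wells by CellTiter-Glo luminescence after 30 min at room temperature.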
# [14] = qHTS assay to identify small molecule agonists of the TGF-beta/Smad signaling pathway - cell viability counter screen (AID 1346829); also: top concentration of the series differs between compounds; nearly all actives have a fitted effect of over 45% in size
# Method in brief: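 HEK 293T SBE-bla line, 5 hr compound exposure at 37 C, multiplexed CellTiter-Glo viability read by luminescence.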
# [15] = qHTS assay to identify small molecule agonists of the androgen receptor (AR) signaling pathway in the presence of an antagonist - cell viability counter screen (AID 1259379);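 also: MDA-kb2 human breast cancer cells carrying an MMTV luciferase reporter; series mostly up to about 92 µM; nearly all actives have a fitted effect of over 25% in size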
# Method in brief: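 Cytotoxicity is assessed by CellTiter-Fluor in MDA-kb2 cells carrying an MMTV-driven luciferase reporter. Cells receive 3.0uM nilutamide plus compounds at 15 concentrations and incubate 16 hr at 37C without CO2 before fluorescence reading.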
# [16] = qHTS assay to identify small molecule antagonists of the progesterone receptor (PR) signaling pathway - cell viability counter screen (AID 1346798); also: series mostly up to about 92 µM; nearly all actives have a fitted effect of over 50% in size
# Method in brief: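 Luminescence readout (CellTiter-Glo, 30 min, RT) of viability in PR-UAS-bla HEK293T cells exposed to compound and R5020 agonist for 16 hr at 37C, 5% CO2; run in the same wells as the beta-lactamase reporter read.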
# [17] = qHTS assay to identify small molecule agonists of the TGF-beta/Smad signaling pathway (AID 1346859; active = well fitted activation curve with a large enough effect in the signal ratio in the repeat runs, not every such curve was filed as active; the % refers to the signal ratio; also: series mostly up to about 77 µM)
# Method in brief: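 Read-out: fluorescence at 460 and 530 nm (405 nm excitation) after a 2 hr room-temperature incubation with beta-lactamase FRET substrate. SBE-bla HEK 293T cells had been treated with test compounds for 5 hr at 37 C.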
# [18] = biological target: Thyrotropin-releasing hormone receptor (Homo sapiens) (UniProt P34981); test: qHTS assay to identify small molecule antagonists of the thyrotropin-releasing hormone receptor (TRHR) signaling pathway (AID 1346877; active = well fitted inhibition curve with a large enough effect in the repeat runs, not every such curve was filed as active; also: series mostly up to about 51 µM)
# Method in brief: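 Antagonism is measured as suppression of the calcium response to 1 nM TRH in TRHR-HEK293 cells that have been dye-loaded for 2 h at 37 °C after overnight plating. Each compound is tested at 15 concentrations in triplicate.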
# [19] = biological target: Androgen receptor (Homo sapiens) (UniProt P10275); test: qHTS assay to identify small molecule agonists of the androgen receptor (AR) signaling pathway in the presence of an antagonist (AID 1259381; calls by dose curve; also: nearly all actives have a fitted effect of over 15% in size)
# Method in brief: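 Agonist-mode confirmation screen: human MDA-kb2 cells stably expressing luciferase under an MMTV promoter bearing AR and GR response elements, co-treated with 3.0uM nilutamide (final). Luminescence measured after 16hr compound incubation.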
# [20] = biological target: Estrogen receptor (Homo sapiens) (UniProt P03372); test: qHTS assay to identify small molecule agonists of the estrogen receptor alpha (ER-alpha) signaling pathway in the presence of an antagonist (AID 1259383; calls by dose curve; also: top concentration of the series differs between compounds; nearly all actives have a fitted effect of over 15% in size)
# Method in brief: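 Agonist-mode confirmation in the presence of the ER antagonist ICI-182,780 at 10.0nM final. Breast-derived VM7Luc4E2 reporter cells were exposed to compounds for 22hr, and ERE-driven luciferase was quantified by luminescence.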
# Chain of Estrogen receptor (Homo sapiens) (P03372 whole entry, looked up): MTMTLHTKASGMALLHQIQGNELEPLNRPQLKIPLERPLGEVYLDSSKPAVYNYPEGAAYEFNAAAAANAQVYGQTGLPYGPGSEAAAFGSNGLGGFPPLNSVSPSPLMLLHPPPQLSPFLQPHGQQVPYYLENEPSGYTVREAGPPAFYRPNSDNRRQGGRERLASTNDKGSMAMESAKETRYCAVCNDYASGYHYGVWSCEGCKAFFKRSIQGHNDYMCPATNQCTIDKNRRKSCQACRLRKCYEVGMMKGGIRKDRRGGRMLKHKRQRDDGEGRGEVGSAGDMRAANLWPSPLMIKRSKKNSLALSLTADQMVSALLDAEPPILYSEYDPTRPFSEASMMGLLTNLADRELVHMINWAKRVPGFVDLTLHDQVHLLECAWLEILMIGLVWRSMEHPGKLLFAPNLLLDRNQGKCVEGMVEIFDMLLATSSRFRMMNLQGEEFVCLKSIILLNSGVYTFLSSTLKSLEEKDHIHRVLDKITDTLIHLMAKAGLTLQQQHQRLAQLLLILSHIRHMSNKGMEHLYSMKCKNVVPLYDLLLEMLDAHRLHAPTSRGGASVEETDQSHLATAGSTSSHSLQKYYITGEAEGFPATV
# Chain of Thyrotropin-releasing hormone receptor (Homo sapiens) (P34981 whole entry, looked up): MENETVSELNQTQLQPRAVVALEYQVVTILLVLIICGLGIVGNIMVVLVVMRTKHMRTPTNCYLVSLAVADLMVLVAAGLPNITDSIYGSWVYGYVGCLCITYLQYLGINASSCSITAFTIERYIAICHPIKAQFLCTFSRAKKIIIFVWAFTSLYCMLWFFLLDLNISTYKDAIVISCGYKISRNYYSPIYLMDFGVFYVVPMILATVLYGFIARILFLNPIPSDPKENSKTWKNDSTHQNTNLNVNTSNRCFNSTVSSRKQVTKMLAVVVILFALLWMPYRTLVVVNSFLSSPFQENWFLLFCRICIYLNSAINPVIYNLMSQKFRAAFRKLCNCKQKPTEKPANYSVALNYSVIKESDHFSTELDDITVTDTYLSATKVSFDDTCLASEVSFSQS
# Chain of Progesterone receptor (Homo sapiens) (P06401 whole entry, looked up): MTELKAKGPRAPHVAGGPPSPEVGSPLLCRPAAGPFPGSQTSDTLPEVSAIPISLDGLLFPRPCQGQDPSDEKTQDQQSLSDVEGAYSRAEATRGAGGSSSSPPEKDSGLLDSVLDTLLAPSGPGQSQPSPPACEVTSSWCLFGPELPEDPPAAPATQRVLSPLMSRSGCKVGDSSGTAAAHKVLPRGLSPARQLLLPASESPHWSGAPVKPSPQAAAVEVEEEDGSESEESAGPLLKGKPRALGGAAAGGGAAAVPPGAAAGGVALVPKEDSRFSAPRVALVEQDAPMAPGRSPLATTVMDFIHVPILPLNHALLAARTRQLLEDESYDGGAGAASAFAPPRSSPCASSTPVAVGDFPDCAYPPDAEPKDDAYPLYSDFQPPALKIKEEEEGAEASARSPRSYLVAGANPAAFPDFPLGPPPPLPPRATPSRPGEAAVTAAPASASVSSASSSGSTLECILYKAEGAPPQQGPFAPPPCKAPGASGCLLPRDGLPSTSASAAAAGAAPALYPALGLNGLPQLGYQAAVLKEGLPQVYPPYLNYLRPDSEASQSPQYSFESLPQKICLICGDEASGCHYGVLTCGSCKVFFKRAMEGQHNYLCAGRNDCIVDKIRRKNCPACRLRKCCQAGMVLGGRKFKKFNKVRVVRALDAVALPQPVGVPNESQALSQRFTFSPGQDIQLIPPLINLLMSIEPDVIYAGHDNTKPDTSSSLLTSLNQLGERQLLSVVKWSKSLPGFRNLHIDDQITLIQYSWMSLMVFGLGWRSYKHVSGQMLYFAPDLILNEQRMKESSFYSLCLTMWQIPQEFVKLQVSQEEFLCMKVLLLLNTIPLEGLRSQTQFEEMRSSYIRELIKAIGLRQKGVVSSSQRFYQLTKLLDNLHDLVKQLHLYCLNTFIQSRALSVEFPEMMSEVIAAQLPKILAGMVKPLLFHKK
# Chain of Estrogen receptor beta (Homo sapiens) (Q92731 whole entry, looked up): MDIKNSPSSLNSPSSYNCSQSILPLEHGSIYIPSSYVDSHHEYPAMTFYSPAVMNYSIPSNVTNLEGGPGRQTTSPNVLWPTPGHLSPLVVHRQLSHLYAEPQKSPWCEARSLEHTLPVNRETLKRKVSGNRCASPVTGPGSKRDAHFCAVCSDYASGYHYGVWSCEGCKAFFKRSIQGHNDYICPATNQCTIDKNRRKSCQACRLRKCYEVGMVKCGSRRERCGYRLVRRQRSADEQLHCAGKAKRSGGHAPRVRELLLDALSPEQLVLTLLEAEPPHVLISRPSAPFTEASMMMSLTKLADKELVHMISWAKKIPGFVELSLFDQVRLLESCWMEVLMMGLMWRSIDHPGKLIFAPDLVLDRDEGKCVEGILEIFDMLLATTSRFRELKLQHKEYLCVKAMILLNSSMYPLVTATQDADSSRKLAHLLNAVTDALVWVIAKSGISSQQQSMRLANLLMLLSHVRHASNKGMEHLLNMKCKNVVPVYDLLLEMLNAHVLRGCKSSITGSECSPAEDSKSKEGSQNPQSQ
# Chain of Androgen receptor (Homo sapiens) (P10275 whole entry, looked up): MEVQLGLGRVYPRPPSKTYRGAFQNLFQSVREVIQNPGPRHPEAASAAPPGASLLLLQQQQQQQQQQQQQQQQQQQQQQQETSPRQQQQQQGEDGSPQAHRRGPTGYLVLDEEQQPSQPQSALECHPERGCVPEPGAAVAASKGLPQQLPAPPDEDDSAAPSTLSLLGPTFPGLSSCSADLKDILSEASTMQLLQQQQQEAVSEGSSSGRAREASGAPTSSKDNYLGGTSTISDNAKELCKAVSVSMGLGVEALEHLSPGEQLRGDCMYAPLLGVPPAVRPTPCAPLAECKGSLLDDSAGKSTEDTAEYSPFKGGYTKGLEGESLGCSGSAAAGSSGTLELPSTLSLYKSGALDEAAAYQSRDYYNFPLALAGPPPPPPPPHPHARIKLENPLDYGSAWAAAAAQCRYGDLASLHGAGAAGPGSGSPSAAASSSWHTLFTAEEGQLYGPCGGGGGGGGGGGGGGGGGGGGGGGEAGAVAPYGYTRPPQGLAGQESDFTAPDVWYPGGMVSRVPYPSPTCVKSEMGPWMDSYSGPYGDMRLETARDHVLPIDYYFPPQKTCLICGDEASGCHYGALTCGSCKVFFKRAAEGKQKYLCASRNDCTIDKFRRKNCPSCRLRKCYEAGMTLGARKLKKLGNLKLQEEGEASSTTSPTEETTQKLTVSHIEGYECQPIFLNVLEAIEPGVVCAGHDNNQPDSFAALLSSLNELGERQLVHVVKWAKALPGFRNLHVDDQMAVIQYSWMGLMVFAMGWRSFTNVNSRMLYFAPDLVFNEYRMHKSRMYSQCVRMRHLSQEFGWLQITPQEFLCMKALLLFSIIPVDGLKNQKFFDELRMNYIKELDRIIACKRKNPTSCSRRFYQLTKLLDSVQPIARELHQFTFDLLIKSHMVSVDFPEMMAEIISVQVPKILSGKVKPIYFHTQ
# Chain of Thyrotropin receptor (Homo sapiens) (P16473 whole entry, looked up): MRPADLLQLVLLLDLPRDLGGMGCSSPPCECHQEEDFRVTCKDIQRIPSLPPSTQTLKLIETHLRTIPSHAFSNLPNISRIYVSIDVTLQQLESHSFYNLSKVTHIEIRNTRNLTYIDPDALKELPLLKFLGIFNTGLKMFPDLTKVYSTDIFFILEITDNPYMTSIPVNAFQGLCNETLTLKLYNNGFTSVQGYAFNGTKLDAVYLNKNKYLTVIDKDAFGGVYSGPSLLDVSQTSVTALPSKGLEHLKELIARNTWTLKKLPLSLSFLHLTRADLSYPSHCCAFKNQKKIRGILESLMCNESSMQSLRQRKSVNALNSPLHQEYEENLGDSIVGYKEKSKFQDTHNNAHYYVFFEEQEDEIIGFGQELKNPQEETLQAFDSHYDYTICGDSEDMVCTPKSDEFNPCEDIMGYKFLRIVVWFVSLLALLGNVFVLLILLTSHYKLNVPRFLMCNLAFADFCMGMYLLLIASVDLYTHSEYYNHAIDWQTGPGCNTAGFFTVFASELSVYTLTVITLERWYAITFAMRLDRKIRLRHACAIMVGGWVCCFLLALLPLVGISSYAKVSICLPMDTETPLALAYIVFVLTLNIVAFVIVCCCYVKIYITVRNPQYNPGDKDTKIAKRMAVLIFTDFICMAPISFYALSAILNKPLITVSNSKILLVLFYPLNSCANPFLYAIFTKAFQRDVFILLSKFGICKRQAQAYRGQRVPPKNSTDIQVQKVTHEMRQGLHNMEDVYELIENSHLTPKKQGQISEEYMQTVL
SMILES,Potency [1],Potency [2],Potency [3],Potency [4],Potency [5],Potency [6],outcome [7],Potency [8],Potency [9],Potency [10],Potency [11],Potency [12],Potency [13],Potency [14],Potency [15],Potency [16],outcome [17],Potency [18],outcome [19],Potency [20]
Cc1ncc[nH]1,inactive,inactive,inactive,inactive,inactive,inactive,inactive,inactive,inactive,inactive,inactive,inactive,inactive,inactive,–,–,–,–,–,–
O=c1oc(=O)c2cc3c(=O)oc(=O)c3cc12,inactive,inactive,inactive,inactive,inactive,inactive,–,–,inactive,–,inactive,inactive,inactive,inactive,inactive,inactive,inactive,inactive,–,–
COC(=O)c1ccccc1,inactive,inactive,inactive,inactive,inactive,inactive,inactive,inactive,inactive,–,–,inactive,inactive,inactive,inactive,inactive,–,inactive,–,–
C=C(C)C(=O)OCCOC(=O)C(=C)C,inactive,inactive,inactive,inactive,inactive,inactive,inactive,inactive,inactive,–,inactive,inactive,inactive,inactive,inactive,inactive,inactive,inactive,inactive,inactive
Cc1cccc(C(=O)O)c1,inactive,381 nM (active) and inactive,inactive,inactive,inactive,inactive,inactive,inactive,inactive,–,inactive,inactive,inactive,inactive,–,inactive,inactive,–,inactive,inactive
COc1c(Cl)c(Cl)c(Cl)c(Cl)c1Cl,inactive,inactive,inactive,inactive,inactive,inactive,inactive,inactive,inactive,–,inactive,inactive,inactive,inactive,inactive,–,inactive,inactive,–,–
O=C(OCc1ccccc1)c1ccccc1O,inactive,inactive,inactive,inactive,inactive,inactive,inactive,inactive,inactive,–,inactive,inactive,inactive,inactive,–,–,inactive,inactive,–,inactive
